LGR2 inh = blocks bursicon-induced cAMP signaling via Drosophila LGR2. HEK293 LGR2, CRE-luciferase, bursicon-stimulated, 4 h. inhibition, % at 9.99 µM. 380,000 compounds, 0.35% hits;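 active = drop in luminescence signal, shown as inhibition above about 50% in the replicate tests, limit read from the data, passing the limit was not always enough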;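 also: agonist challenge used bursicon conditioned medium at about half maximal strength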
TROY NFkB inh = TROY signaling inhibition; Q293 LMP1-TROYcd NF-kB luciferase reporter, 4 h; inhibition, % at 10 µM; 360,000 compounds, 0.98% hits; AID 1347056;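 active = compounds whose plate-normalised and pattern-corrected inhibition of the luciferase reporter signal at the single screening dose is 50% or more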
CF NFkB inh = blocks PAF-induced NF-kB reporter in cystic fibrosis cells | KKLEB NF-kB-GFP reporter, GFP fluorescence overnight | inhibition, % at 5 µM | 360,000 compounds, 0.86% hits | AID 588850;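 active = at least 50% inhibition at 5 µM, scaled per plate between neutral and stimulator controls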;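 also: PAF is a Pseudomonas aeruginosa culture filtrate used as stimulus; plate controls were PAF-stimulated DMSO wells for no effect and unstimulated DMSO wells for full effect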
KKLEB tox = CF airway cell cytotoxicity counter-screen. AID 602141. 360,000 compounds, 0.36% hits. KKLEB CF airway cells viability, ATPlite luminescence, overnight; active compounds read low; cells stimulated with P. aeruginosa culture filtrate. activity change (cytotoxicity), % at 5 µM;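 active = corrected activity change at or below -50% at 5 µM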
TWEAK Fn14 block = TWEAK-Fn14 signaling inhibition. inhibition, % at 10 µM. TWEAK-stimulated Fn14 reporter cells, luciferase luminescence, 8 h. 360,000 compounds, 2% hits; in the data active = inhibition above about 50%
EWS-Fli inh = inhibitors of EWS/Fli oncoprotein transcriptional activity. inhibition, % at 12.6 µM. A673 NR0B1-luciferase reporter, viability-normalised. 350,000 compounds, 0.67% hits;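 active = mean inhibition of at least 50% after viability correction, with every replicate also passing that limit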;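 also: firefly luciferase signal divided by Alamar Blue viability fluorescence both relative to DMSO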
* marks the source's active call; other numbers are inactive results. Shown are actives, neighbours in structure and some others; about 2.6% of the full set was active somewhere.

How did Cc1ccc(S(=O)(=O)Nc2ccc3c(c2)C(=O)N([C@H](C)CO)C[C@H](C)[C@H](CN(C)C(=O)Cc2ccccc2)OCCCC[C@H](C)O3)cc1 do in these assays?
LGR2 inh: 2; EWS-Fli inh: 9

How did O=S(=O)(c1cccs1)N1CCCCN2[C@H](C1)[C@H](c1ccc(C3=CCCCC3)cc1)[C@@H]2CO do in these assays?
EWS-Fli inh: -3

What do the screens show for `C[C@@H]1CN([C@@H](C)CO)C(=O)c2cccc(NS(=O)(=O)c3ccc(F)cc3)c2O[C@H]1CN(C)Cc1ccc(C(=O)Nc2ccccc2N)cc1`?
LGR2 inh: 19; EWS-Fli inh: 37

What do the screens show for `O=C(CCc1ccc(Oc2cc([N+](=O)[O-])cc([N+](=O)[O-])c2)cc1)Nc1cccc(Cl)c1`?
LGR2 inh: 9; TROY NFkB inh: 29; CF NFkB inh: 18; KKLEB tox: -5; TWEAK Fn14 block: 59*

Results for CO[C@H]1CN(C)C(=O)c2cc(NS(=O)(=O)c3c(C)noc3C)ccc2OC[C@H](C)NC[C@@H]1C ?
LGR2 inh: 12; EWS-Fli inh: 1

How did CC(NC1=CC(=O)c2cccnc2C1=O)C(O)c1ccccc1 (stereo unspecified) do in these assays?
LGR2 inh: -31; TROY NFkB inh: 7; CF NFkB inh: 80*; KKLEB tox: -32; TWEAK Fn14 block: 16; EWS-Fli inh: 31

Results for CN(C)CCCNC(=O)C[C@H]1CC[C@@H]2[C@H](COC[C@H](O)CN2CC2CCCCC2)O1 ?
LGR2 inh: 5; EWS-Fli inh: 3

What do the screens show for `CC1(C)Cc2c(c(=S)nc(-c3ccccc3)n2CCOCCO)CO1`?
CF NFkB inh: -6; KKLEB tox: -4; TWEAK Fn14 block: 55*

How did C[C@@H]1CN([C@H](C)CO)C(=O)c2cc(NC(=O)CCCN(C)C)ccc2O[C@@H](C)CCCCO[C@@H]1CN(C)S(=O)(=O)c1cn(C)cn1 do in these assays?
LGR2 inh: 1; EWS-Fli inh: -14

What do the screens show for `CCC(CO)Nc1ncnc2c1cnn2-c1ccc(Cl)cc1` (stereo unspecified)?
LGR2 inh: 25; TROY NFkB inh: 73*; CF NFkB inh: -17; KKLEB tox: -9; TWEAK Fn14 block: 68*; EWS-Fli inh: 6

How did O=S(=O)(c1ccc(Cl)cc1)N1CCSC1c1ccco1 (stereo unspecified) do in these assays?
TROY NFkB inh: 67*; CF NFkB inh: 2; KKLEB tox: 4; TWEAK Fn14 block: 3

Results for Cc1ccccc1Nc1nc(N)c2ccccc2n1 ?
LGR2 inh: 3; TROY NFkB inh: -34; CF NFkB inh: 22; KKLEB tox: -25; TWEAK Fn14 block: 53*; EWS-Fli inh: -20

Results for CCN(CC)c1ccc(C=Nc2ccc(N(C)C)cc2)c(O)c1 ?
TROY NFkB inh: -5; CF NFkB inh: -5; KKLEB tox: 1; TWEAK Fn14 block: 58*

What do the screens show for `CC(C)(C)n1ncc2c(=O)n(CC(=O)Nc3ccc(Cl)cc3)cnc21`?
LGR2 inh: -3; TROY NFkB inh: 5; CF NFkB inh: -12; KKLEB tox: 6; TWEAK Fn14 block: -7

Results for CCc1nc(Nc2ccc3c(c2)OCO3)c2oc3ccccc3c2n1 ?
TROY NFkB inh: 31; CF NFkB inh: -1; KKLEB tox: -8; TWEAK Fn14 block: 50*

Results for Cc1ccccc1NC(=O)c1cc(C(=O)c2cc(Cl)ccc2O)cn(-c2ccccc2C)c1=O ?
LGR2 inh: -23; TROY NFkB inh: 38; CF NFkB inh: 48; KKLEB tox: -43; TWEAK Fn14 block: 87*; EWS-Fli inh: 4

What do the screens show for `COc1ccccc1/C=C/C=C1\Oc2c(ccc(O)c2CN(C)C)C1=O`?
LGR2 inh: -10; TROY NFkB inh: 6; CF NFkB inh: -1; KKLEB tox: 11; TWEAK Fn14 block: 2; EWS-Fli inh: -8

How did CCCC1OC2CC3C4CCC5=CC(=O)C=CC5(C)C4C(O)CC3(C)C2(C(=O)O)O1 (stereo unspecified) do in these assays?
LGR2 inh: 0; TROY NFkB inh: 18; CF NFkB inh: 74*; KKLEB tox: 32; TWEAK Fn14 block: 13; EWS-Fli inh: -3

Results for Cn1c(/C=C/c2cccc([N+](=O)[O-])c2)c([N+](=O)[O-])c(=O)n(C)c1=O ?
LGR2 inh: inconclusive; TROY NFkB inh: 22; CF NFkB inh: 46; KKLEB tox: 5; TWEAK Fn14 block: 57*; EWS-Fli inh: 17

What do the screens show for `O=[N+]([O-])c1ccc(N2CCN(C(=S)NCc3ccc(Cl)cc3)CC2)cc1`?
LGR2 inh: 17; TROY NFkB inh: 36; CF NFkB inh: 20; KKLEB tox: 2; TWEAK Fn14 block: 64*; EWS-Fli inh: 14

How did CC1=NN(c2nc3ccccc3[nH]2)C(=O)C1Cc1ccccc1 (stereo unspecified) do in these assays?
LGR2 inh: -6; TROY NFkB inh: -54; CF NFkB inh: 51*; KKLEB tox: -52*; TWEAK Fn14 block: 44

Results for S=c1[nH]nc(-c2ccncc2)n1/N=C/C=C/c1ccccc1 ?
LGR2 inh: -4; TROY NFkB inh: 18; CF NFkB inh: 24; KKLEB tox: -8; TWEAK Fn14 block: 41; EWS-Fli inh: 2

What do the screens show for `CCC(=O)N1C[C@H]2[C@@H](c3ccccc31)[C@@H](CO)N2Cc1ccccc1Cl`?
LGR2 inh: 10; EWS-Fli inh: -8

What do the screens show for `Cc1ccc(S(=O)(=O)N(C)C[C@H]2Oc3c(NC(=O)Nc4cccc5ccccc45)cccc3C(=O)N([C@H](C)CO)C[C@@H]2C)cc1`?
LGR2 inh: 13; EWS-Fli inh: 5

How did C=COCCCNc1ncnc2sc(-c3ccccc3)cc12 do in these assays?
LGR2 inh: 3; TROY NFkB inh: -2; CF NFkB inh: 9; KKLEB tox: -5; TWEAK Fn14 block: 87*; EWS-Fli inh: 20

How did O=C(c1ccco1)N1CCN(c2nc3ccccc3c(=O)n2-c2ccccc2)CC1 do in these assays?
TROY NFkB inh: 61*; CF NFkB inh: 10; KKLEB tox: -8; TWEAK Fn14 block: -22

Results for C[C@@H]1CN([C@@H](C)CO)C(=O)c2cc(C#CC(C)(C)O)cnc2O[C@@H]1CN(C)C(=O)CC1CC1 ?
LGR2 inh: -11; EWS-Fli inh: -2

What do the screens show for `Cc1cccc(/C=C2\CCC(=C3SCCCS3)C2=O)c1`?
CF NFkB inh: -15; KKLEB tox: -64*; TWEAK Fn14 block: 75*

How did COc1ccccc1S(=O)(=O)N[C@H]1CC[C@@H](CC(=O)N2CCOCC2)O[C@@H]1CO do in these assays?
LGR2 inh: -1; EWS-Fli inh: 3

Results for CC(=O)c1c(C)[nH]c(C(=O)NCc2ccccc2F)c1C ?
LGR2 inh: -2; TROY NFkB inh: 8; CF NFkB inh: 4; KKLEB tox: 4; TWEAK Fn14 block: 54*; EWS-Fli inh: -6
